Results on 18 compounds are retold here after PubChem BioAssay (EPA / NIEHS).

Activity calls are given as the source filed them. Rule for the calls: active = hit-call score of the fitted dose curve at least 0.9, where 1 is the maximum; inactive = score below 0.9.

Read-out in assay [1]: Human Leukocyte Antigen - DR isotype (HLADR), HLA-DRA (gene 3122)
The assay can be described thus: BSK_BE3C_HLADR: BioMAP Diversity Plus: BE3C Assay for Human Leukocyte Antigen - DR isotype (HLADR) Biomarker Activity (AID 2283032). The following applies: primary human bronchial epithelial cells; actives raise or lower the signal. A digest of the protocol: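 Cell-surface HLA-DR ELISA readout at 24 h after dosing in the BE3C primary human lung bronchial epithelial system; gain or loss of signal against DMSO, with parallel sulforhodamine B staining of total protein for overt cytotoxicity.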

Read-out in assay [2]: Vascular cell adhesion molecule 1 (VCAM1), VCAM1 (gene 7412)
The assay can be described thus: BSK_4H_VCAM1: BioMAP Diversity Plus: 4H Assay for Vascular cell adhesion molecule 1 (VCAM1) Biomarker Activity (AID 2283033).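 For outcome: cell-surface VCAM-1 protein measured by ELISA.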 The following applies: primary human endothelial cells (HUVEC); actives raise or lower the signal. A digest of the protocol: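 VCAM-1 ELISA read 24 h after chemical dosing of HUVEC in the BioMAP 4H system, with gain or loss of signal fitted relative to DMSO. Parallel SRB staining (560 nm) checked overt cytotoxicity.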

Read-out in assay [3]: Interferon-gamma inducible Protein 10 (IP10), CXCL10 (gene 3627)
The assay can be described thus: BSK_BE3C_IP10: BioMAP Diversity Plus: BE3C Assay for Interferon-gamma inducible Protein 10 (IP10) Biomarker Activity (AID 2283034). The following applies: primary human bronchial epithelial cells; actives raise or lower the signal. A digest of the protocol: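 IP-10 quantified by ELISA in human primary bronchial epithelial cell cultures at 24 hours post-dosing. Gain or loss of signal fitted relative to DMSO; parallel SRB staining assessed overt cytotoxicity.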

Read-out in assay [4]: Monokine induced gamma interferon (MIG), CXCL9 (gene 4283)
The assay can be described thus: BSK_BE3C_MIG: BioMAP Diversity Plus: BE3C Assay for Monokine induced gamma interferon (MIG) Biomarker Activity (AID 2283035). The following applies: primary human bronchial epithelial cells; actives raise or lower the signal. A digest of the protocol: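 hu bronchial epithelial 1° cells, 24 h cpd; MIG by ELISA; bidirectional fit, DMSO = baseline.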

Read-out in assay [5]: Transforming growth factor beta 1 (TGFb1), TGFB1 (gene 7040)
The assay can be described thus: BSK_BE3C_TGFb1: BioMAP Diversity Plus: BE3C Assay for Transforming growth factor beta 1 (TGFb1) Biomarker Activity (AID 2283036;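 for outcome: TGF-b1 protein level measured by ELISA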). To be noted: primary human bronchial epithelial cells; actives raise or lower the signal. A digest of the protocol:
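ELISA readout of TGF-b1 from human lung bronchial epithelial primary cells, taken 24 h post-treatment. Gain or loss of signal fitted relative to DMSO baseline, with parallel SRB staining for overt cytotoxicity.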

Read-out in assay [6]: Plasminogen activator inhibitor-1 (PAI1), SERPINE1 (gene 5054)
Briefly: BSK_BE3C_PAI1: BioMAP Diversity Plus: BE3C Assay for Plasminogen activator inhibitor-1 (PAI1) Biomarker Activity (AID 2283037). To be noted: primary human bronchial epithelial cells; actives raise or lower the signal. A digest of the protocol: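 PAI-1 was measured by ELISA in human primary bronchial epithelial cultures 24 h after chemical dosing, with cytotoxicity checked by SRB total-protein staining in parallel cultures. Activity was fitted in both directions relative to DMSO.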

Read-out in assay [7]: Urokinase-type plasminogen activator receptor (uPAR), PLAUR (gene 5329)
Briefly: BSK_BE3C_uPAR: BioMAP Diversity Plus: BE3C Assay for Urokinase-type plasminogen activator receptor (uPAR) Biomarker Activity (AID 2283039).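 For outcome: cells exposed to compound for one day before measurement.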 To be noted: primary human bronchial epithelial cells; actives raise or lower the signal. The procedure, abridged: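 uPAR levels were measured by ELISA after 24 h compound treatment of primary human bronchial epithelial cells, fitted in both directions relative to DMSO. Parallel SRB staining served as the cytotoxicity read-out.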

Read-out in assay [8]: Interleukin-6 (IL6), IL6 (gene 3569)
The assay can be described thus: BSK_CASM3C_IL6: BioMAP Diversity Plus: CASM3C Assay for Interleukin-6 (IL6) Biomarker Activity for (AID 2283040). The following applies: primary human coronary artery smooth muscle cells; actives raise or lower the signal.

Read-out in assay [9]: Tissue plasminogen activator (tPA), PLAT (gene 5327)
Briefly: BSK_BE3C_tPA: BioMAP Diversity Plus: BE3C Assay for Tissue plasminogen activator (tPA) Biomarker Activity (AID 2283041).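 For outcome: tPA level quantified by ELISA one day after compound addition.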 The following applies: primary human bronchial epithelial cells; actives raise or lower the signal. A digest of the protocol:
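tPA measured by ELISA 24 h after dosing human primary bronchial epithelial cells (BE3C system). Changes in either direction were fitted against DMSO. Parallel cultures were stained with SRB to flag overt cytotoxicity.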

Read-out in assay [10]: urokinase plasminogen activator (uPA), PLAU (gene 5328)
The assay can be described thus: BSK_BE3C_uPA: BioMAP Diversity Plus: BE3C Assay for urokinase plasminogen activator (uPA) Biomarker Activity (AID 2283038).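 For outcome: uPA protein level quantified by ELISA in cell cultures; uPA read one day after compound addition.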 The following applies: primary human bronchial epithelial cells; actives raise or lower the signal. The procedure, abridged: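 Bronchial epithelial cells (human, primary); chemical 24 h; uPA by ELISA; bidirectional fit vs DMSO. SRB (0.1%, after 10% TCA fixation, 560 nm) in parallel cultures for cytotoxicity.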

Take `CCCCCCCCOc1ccc(C(=O)c2ccccc2)c(O)c1`: the outcome in assay [1], in assay [2], in [3], in [4], in assay [5] and in assay [6] was inactive. The outcome in [7], in assay [8] and in assay [9] was inactive.
For orientation: AC50 means the midpoint of the concentration-response curve, whichever way the signal moves. In the case of `CN(C[C@@H](CC[N+]12CCC(C3CCCCC3)(CC1)CC2)c1ccc(Cl)c(Cl)c1)C(=O)c1cc(C(F)(F)F)cc(C(F)(F)F)c1`, the AC50 in [1] is 12.6 µM (active); in assay [2] it was 32 µM (active); in assay [3], 13.1 µM (active); in assay [4], 29.6 µM (active); in [5] it was 17.5 µM (active); in [6], 12.5 µM (active). The AC50 was 16.6 µM (active) in assay [10], 13.6 µM (active) in [7], 15.9 µM (active) in assay [8] and 11.9 µM (active) in assay [9].
Consider `CCCCCc1ccc(N)cc1`, for which the outcome in [1], in assay [2], in [3], in assay [4], in [5] and in [6] was inactive. Besides, the result in assay [10], in [8] and in assay [9] was inactive. Also, the AC50 in assay [7] was 5.56 µM (active).
In the case of `CN(C)C(=O)C1(N2CCCCC2)CCN(CC[C@@]2(c3ccc(Cl)c(Cl)c3)CN(C(=O)c3ccccc3)CCO2)CC1`, the AC50 was 14.4 µM (active) in [1]; 30.8 µM (active) in assay [2]; 16.4 µM (active) in assay [3]; 31.2 µM (active) in [4]; 32.3 µM (active) in [5]; 24.4 µM (active) in assay [6]. In addition, the AC50 in assay [10] was 17.7 µM (active); in assay [7], 12 µM (active); in [8], 31.2 µM (active); in [9], 17.3 µM (active).
In the case of `O=C(Nc1ccc(Cl)cc1)Nc1ccc(Cl)c(Cl)c1`, the concentration at half-maximal activity (AC50) is 1.39 µM (active) in assay [1]; 3.48 µM (active) in [2]; 2.52 µM (active) in [3]; 1.11 µM (active) in assay [6]; 1.1 µM (active) in [7]; 12.7 µM (active) in [8]. Besides, the AC50 in [9] was 1.73 µM (active). Moreover, the outcome in [4], in assay [5] and in assay [10] was inactive.
As for `CC[C@@H]1C[C@H](N(Cc2cc(C(F)(F)F)cc(C(F)(F)F)c2)C(C)=O)c2cc(C(F)(F)F)ccc2N1C(=O)OC(C)C`, the result in assay [1], in [2], in assay [3], in assay [4], in [5] and in assay [6] was inactive. Also, the result in assay [10], in [7], in assay [8] and in [9] was inactive.
Regarding `Cc1cccc2ccccc12`, the result in [1], in [2], in [3], in [4], in assay [5] and in assay [6] was inactive. The outcome in [10], in [7], in assay [8] and in assay [9] was inactive.
As to `CCCC(=O)OCCC(C)C`, the result in assay [1], in [2], in assay [3], in assay [4], in assay [5] and in [6] was inactive. In addition, the result in assay [7], in [8] and in assay [9] was inactive.
Consider `CC(C)(C)c1cc(/C=C2\SC(N)=NC2=O)cc(C(C)(C)C)c1O`, for which the AC50 in assay [1] is 7.46 µM (active); in [2], 26.4 µM (active); in assay [10] it was 3.97 µM (active); in assay [8], 36.2 µM (active). Also, the result in assay [3], in assay [4], in assay [5], in assay [6], in [7] and in assay [9] was inactive.
Consider `CCOC(=O)O[C@H](C)OC(=O)c1ccc2c(c1)cc(C(=O)NC1CCN(C(C)C)CC1)n2Cc1cc(-c2ccc(Cl)s2)on1`, for which the AC50 was 10.7 µM (active) in [1]; 5.44 µM (active) in assay [2]; 11.5 µM (active) in assay [3]; 14.4 µM (active) in [4]; 11.8 µM (active) in assay [5]; 12.1 µM (active) in assay [6]. The concentration at half-maximal activity (AC50) is 9.63 µM (active) in [10], 9.89 µM (active) in [7], 9.24 µM (active) in assay [8] and 9.95 µM (active) in assay [9].
With `COc1ccc2cc(S(=O)(=O)N[C@H](CC(=O)N[C@H](Cc3ccc(CN4[C@H](C)CCC[C@@H]4C)cc3)C(=O)N(C)C(C)C)c3ccc4c(c3)OCO4)ccc2c1`, the AC50 in assay [1] is 32.8 µM (active); in assay [3] it was 31.1 µM (active); in assay [4], 33.5 µM (active); in assay [6], 19.1 µM (active); in assay [10], 14.6 µM (active); in assay [7] it was 18.5 µM (active). For the same compound, the AC50 in assay [9] is 7.92 µM (active). Further, the result in assay [2], in assay [5] and in [8] was inactive.
Regarding `COc1cccc([C@H](O)C2CCN(CCc3ccc(F)cc3)CC2)c1OC`, the outcome in [1], in assay [3], in assay [4], in assay [5], in assay [6] and in assay [10] was inactive. Also, the outcome in assay [7], in assay [8] and in assay [9] was inactive. The AC50 in assay [2] is 12.9 µM (active).
With `O=CCCCC=O`, the results for the concentration at half-maximal activity (AC50) in assay [1], in assay [2] and in [6] were 33.5 µM (active), 31.5 µM (active) and 32.8 µM (active), respectively. Moreover, the result in [3], in [4], in assay [5], in [10], in assay [7] and in [8] was inactive. Besides, in [9], the result was inactive.
In the case of `CC1=CC(=O)/C(=C(/C)O)C(=O)O1`, the result in assay [1], in assay [2], in assay [3], in assay [4], in [5] and in assay [6] was inactive. The result in [10], in assay [7], in assay [8] and in assay [9] was inactive.
Turning to `O=C(O)Cn1c(=O)n(Cc2ccc(Br)cc2F)c(=O)c2ccc(Cl)cc21`, the result in [1], in [2], in assay [3], in [4], in assay [5] and in [6] was inactive. Moreover, the result in assay [10], in [7] and in [8] was inactive. In addition, in assay [9], the AC50 was 11.5 µM (active).
Turning to `CN(C)c1ccc(C(=C2C=CC(=[N+](C)C)C=C2)c2ccc(N(C)C)cc2)cc1`, the AC50 in [1] was 1.28 µM (active); in assay [2], 5.55 µM (active); in [3], 5.52 µM (active); in [4] it was 6.32 µM (active); in [5] it was 0.73 µM (active); in assay [6], 0.228 µM (active). Besides, the results for the AC50 in assay [10], in assay [7] and in assay [8] were 1.97 µM (active), 5.52 µM (active) and 6.61 µM (active), respectively.
In the case of `OC12N=C(c3ccccc3)SC1Cc1cc(Cl)ccc12` (configuration not stated), the outcome in assay [1], in [3], in assay [4], in assay [5], in [6] and in [10] was inactive. Besides, the result in [7], in assay [8] and in assay [9] was inactive. Further, in assay [2], the AC50 is 20 µM (active).
For `C[C@]12CC[C@@H]3c4ccc(O)cc4CC[C@H]3[C@@H]1CCC2=O`, the outcome in [1], in assay [2], in assay [3], in [4], in [5] and in assay [6] was inactive. The result in assay [10], in assay [7], in assay [8] and in [9] was inactive.
